# Rows were chosen to be rich in hits. Some 1.1% of all compounds tested hit in one or more screens of this group.
# SNCA expr inhib = Primary qHTS assay for inhibitors of alpha-synuclein gene (SNCA) expression | Potency, µM (top dose mostly 57.2 µM), without a hit: at the highest dose activity change, negative = inhibition, usual class: inhibitors | actives 0.17% (n = 140,000) | HEK-293 SNCA-luciferase knock-in, luminescence, 24 h | AID 1671194, 2021;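 note: potency is the fitted concentration of half-maximal effect; plate controls were DMSO cells for no effect and cell-free wells for full effect; nearly all actives have a fitted effect of over 45% in size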
# IP6K1 inhibitor = Primary qHTS assay for small molecule inhibitors of Inositol hexaphosphate kinase 1 (IP6K1) | activity change, % (series mostly up to about 58 µM) | actives 0.81% (n = 140,000) | IP6K1 kinase, ADP-Glo luminescence, 2 h; stronger effect = lower value | Inositol hexakisphosphate kinase 1 (Homo sapiens), Q92551; in the data active = activity change below about -25%
# Target sequence (Q92551 whole entry, looked up): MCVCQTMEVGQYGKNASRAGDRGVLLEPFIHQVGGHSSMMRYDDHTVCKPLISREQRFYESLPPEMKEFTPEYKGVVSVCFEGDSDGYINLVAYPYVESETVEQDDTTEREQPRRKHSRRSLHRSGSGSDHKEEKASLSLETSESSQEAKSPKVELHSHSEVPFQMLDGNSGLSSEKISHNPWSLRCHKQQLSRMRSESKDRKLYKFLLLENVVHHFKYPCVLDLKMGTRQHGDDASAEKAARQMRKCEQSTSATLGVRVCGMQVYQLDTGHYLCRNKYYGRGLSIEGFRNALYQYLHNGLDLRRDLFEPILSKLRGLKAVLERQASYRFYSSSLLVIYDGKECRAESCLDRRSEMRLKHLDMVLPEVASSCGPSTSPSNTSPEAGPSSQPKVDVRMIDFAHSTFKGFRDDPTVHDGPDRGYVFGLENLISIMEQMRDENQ
#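 ADP-Glo luminescence measures ADP made by human IP6K1 during a 2 h RT reaction with ATP/IP6 (mix at 1.3 mM/130 uM); top library doses 57.5 and 19.1 uM final.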
# GPT2 inhibitor = Primary qHTS assay for inhibitors of Glutamate pyruvate transaminase 2 (GPT2); Recombinant GPT2, coupled pyruvate oxidase/HRP Amplex Red fluorescence; Alanine aminotransferase 2 (Homo sapiens), Q8TD30; actives 0.25% (n = 100,000); Potency, µM (highest dose often 57.7 µM), for the others: at the top dose activity change, negative = inhibition, actives largely listed as inhibitors; note: potency is the fitted concentration of half-maximal effect; nearly all actives have a fitted effect of over 60% in size
#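 GPT2 10ng/uL, a-KG 250uM, L-Ala 2mM, HEPES pH7.5 + 0.0001% Tween; 30 min RT. Then Amplex mix (PO/HRP/ThPP), 30 min RT dark, fluorescence. AOA 50uM used as positive control.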
# HEK293 viab = GF-AFC viability counterscreen for inhibitors of alpha-synuclein gene (SNCA) expression | actives 0.12% (n = 150,000) | HEK-293-SNCA-luc viability, GF-AFC fluorescence, 24 h | Potency, µM (highest dose often 57.1 µM), for inactives: at the highest dose activity change, negative = cytotoxicity, actives largely listed as cytotoxic;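 note: potency is the fitted concentration of half-maximal effect; 0% = DMSO-treated cells and -100% = medium-only wells without cells; nearly all actives have a fitted effect of over 30% in size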
#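 HEK-293-SNCA-luc cells (1500/well) plated 24 h, then exposed 24 h to a dilution series; GF-AFC added 30 min at 37C, fluorescence 405/540 nm; normalised to medium-only and DMSO wells, Hill fit.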
# * = called active by the depositor; i = inactive; u = inconclusive; x = not tested or not shown; ! = not active in a repeat; [ ] = dose if it differs, or a comment. Unless noted, calls come from the whole dose curve; as a rule, active = well fitted curve in the direction sought with a large enough effect; inconclusive = small, poorly fitted or top-dose-only effect, or another doubt; inactive = no such curve, though single readings can be large; an effect the other way counts as inactive or inconclusive. Unless noted, % is set by controls: 0 for no effect and ±100 for the full control effect.
SMILES,SNCA expr inhib,IP6K1 inhibitor,GPT2 inhibitor,HEK293 viab
COc1ccc(N2CCN(CC(O)COc3ccc(C)cc3C)CC2)cc1 (stereo unspecified),-7%,7,x,-1%
Cc1cccc(-n2ncc3c(N4CCCC(C)C4)ncnc32)c1 (stereo unspecified),4µM*,-6,x,5%
Cc1ccc(CSc2ncc(Cl)c(C(=O)Oc3ccccc3F)n2)cc1,-5%,-24,x,9%
CCNc1nc2c(s1)C(c1cccnc1)CC(=O)N2 (stereo unspecified),22%,-46*,u,-2%
CCn1c2ccccc2c2cc(CN3CCN(Cc4ccc(Br)cc4)CC3)ccc21,-11%,-58*,x,14%
COCC1(O)CCOC2(CCN(C(=O)c3cccs3)CC2)C1 (stereo unspecified),-6%,10,0%,15%
COc1ccc(C2CC(c3ccccc3)=NN2c2ccc(S(N)(=O)=O)cc2)cc1 (stereo unspecified),14µM*,13,-8%,5%
Nc1nc(F)nc2c1ncn2[C@@H]1O[C@H](CO)[C@@H](O)[C@@H]1O,8.6µM*!,10,-3%,u
COc1ccc(NS(=O)(=O)c2ccc3c(c2)[C@H]2C=CC[C@H]2[C@@H](c2ccc(C(=O)O)cc2)N3)cc1,18%,-58*,x,-15%
CCS(=O)(=O)c1ncc(Cl)c(C(=O)N2CCN(c3cccc(Cl)c3)CC2)n1,2.2µM*,-6,x,3.5µM*
C=CCCC(=O)N1[C@@H](c2ccccc2)[C@@H](C(=O)OCC)C[C@]12CCCCN(CCOC)C2=O,x,-4,x,x
CNC(=O)c1nc2cccnc2n(C2CC2)c1=O,-2%[87.6 µM],-15,-19%[88.5 µM],11%[87.6 µM]
CC(C)n1nc(-c2cc3cc(O)ccc3[nH]2)c2c(N)ncnc21,-55%[25.6 µM],-3,8.9µM*,u
O=C(NCc1ccccc1)c1ccc2nnc(-c3cccnc3)n2c1,25µM*,20,2%,-29%
COc1ccc(-c2cc3nc4c(c(=O)n3[nH]2)CN(C(=O)Cc2ccc(NC(C)=O)cc2)CC4)cc1,8.9µM*,0,u,5%
Cc1nnc2ccc(N3CCN(C(=O)C4CCCC4)CC3)nn12,x,14,x,x
Cc1nc(CC2CCN(C(=O)c3cc4c(s3)CCC(C)C4)CC2)no1 (stereo unspecified),69%,2,5%,4%
COc1ccc(C=CC(=O)Nc2ccccc2C(=O)O)cc1OC,1.5µM*,x,5%,-6%
CCOc1ccc2oc(=O)cc(CN3CCN(c4ccccc4)CC3)c2c1,-15%,-17,x,0%
CC(=O)c1ccc(N2CCN(S(=O)(=O)c3cc(-c4noc(C)n4)ccc3C)CC2)cc1,-21%,5,x,5%
CC(C)C[C@H](NC(=O)[C@H](CCc1ccccc1)NC(=O)CN1CCOCC1)C(=O)N[C@@H](Cc1ccccc1)C(=O)N[C@@H](CC(C)C)C(=O)[C@@]1(C)CO1,0.12µM*!,-1,i,u
COc1ccc(CCNC(=O)Cc2c(C)c3c(cc(C)c4c(C)c(C)oc43)oc2=O)cc1OC,23%,-16,x,6%
Cc1nn(-c2ccccc2)c2c1C(C)N(C1CN(C(=O)C3CC3)C1)C2=O (stereo unspecified),x,2,x,x
Cc1cccc(N2CCN(C(=O)c3ccc4c(c3)c(C)c(C)n4C)CC2)c1C,56%,1,x,2%
O=C(c1ccc(Cl)cc1)N1CC2(CCCN2Cc2ccc(C(F)(F)F)cc2)Cc2ccccc21 (stereo unspecified),5%,-10,2%,-8%
SMILES,SNCA expr inhib,IP6K1 inhibitor,GPT2 inhibitor,HEK293 viab
O=C(CCCN1CCN(c2ccc(F)cc2)CC1)NC1c2ccccc2CSc2ccccc21 (stereo unspecified),22%,28,1.2µM*,-3%
O=C(/C=C/c1ccc(O)c(O)c1)OCCc1ccccc1,44%,x,-3%,-21%
COc1ccc(C(C)NC(=O)C2CCN(c3cc(C(F)(F)F)ncn3)CC2)cc1 (stereo unspecified),1%,-12,i,1%
c1ccc(-c2noc(-c3ccc(OC4CNC4)cc3)n2)cc1,10µM*,8,i,-1%
CNc1nc2c(s1)C(c1cccc(F)c1)CC(=O)N2 (stereo unspecified),u,-67*,u,-12%
CC1=CC(=O)c2ccccc2C1=O,-10%,12,u,0%
CC(C)C[C@H](NC(=O)CNC(=O)c1cc(Cl)ccc1Cl)B(O)O,0.54µM*,x,i,u
CSc1ccc(/C=C/c2nc3ccccc3n2S(=O)(=O)c2cccc(Cl)c2)cc1,u,-41*,x,-4%
CC(C)=CC[C@@H](O)C1=CC(=O)c2c(O)ccc(O)c2C1=O,-2%,x,12µM*,-17%
C[C@@H]1C[C@@H](O)[C@@]2(CO)C(CO)=CCC[C@@H]2[C@@]12C[C@@H](c1ccoc1)OC2=O,x,9,i,-14%
CCCCCNC(=O)c1cc(-c2cccc(C(F)(F)F)c2)nc2c1cnn2C,x,-2,x,x
COc1ccc(CNC(=O)CCS(=O)(=O)c2cc3c4c(c2)CCN4C(=O)CC3)cc1,18%,-9,x,-6%
Fc1ccc(-n2cc(CCCCN3CCC4(CC3)OCc3ccccc34)c3ccccc32)cc1,x,21,-3%,19µM*
CCOC(=O)N1CCC(Nc2ccc(Cl)cc2N)CC1,-39%[25.6 µM],-12,8.9µM*,-32%[23.9 µM]
O=C(Cc1ccccn1)NC1CCN(C(=O)c2ccc(-c3cncnc3)cc2)CC1,-4%,-14,5%,-1%[12.5 µM]
CCS(=O)(=O)Nc1ccc2[nH]c(O)c(C(=Nc3ccc(CN4CCCCC4)cc3)c3ccccc3)c2c1,1.2µM*,x,-20%,u
CS(=O)(=O)NCCc1ccc(CC2CCN(C(=O)COc3ccc(F)cc3)CC2)cc1,u,10,-60%,-8%
COc1ccc(OC)c(NC(=O)CSc2c3c(nc4ccccc24)CCCC3)c1,22µM*,-13,x,u
Cc1ccc(S(=O)(=O)c2ccc([N+](=O)[O-])o2)cc1,x,-8,4%,9.5µM*
CNC(=O)c1cc(C)nc2onc(C3CCCN(C(=O)c4ccccc4Cl)C3)c12 (stereo unspecified),x,6,x,x
COc1ccc(C2=NN(S(C)(=O)=O)C(c3cn(-c4ccccc4)nc3-c3cccs3)C2)cc1 (stereo unspecified),-11%,18,x,7%

# Compound activity as filed in PubChem BioAssay.
